# Assay outcomes: PubChem, National Center for Advancing Translational Sciences (NCATS)
# Shown is part of a subset that was picked to be rich in hits.
# NTMT1 inhibitor = blocks human N-terminal methyltransferase 1 activity | Q9BV86 | NTMT1 MTase-Glo SAH luminescence, purified enzyme | AID 1645870 | Potency, µM (doses to about 114 µM), inactives show at the top dose activity change, negative = inhibition, hits mostly inhibitors | 59,000 tested, 2.5% active;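 note: potency is the fitted concentration of half-maximal effect; plate controls were DMSO vehicle for no effect and no enzyme for full effect; nearly all actives have a fitted effect of over 65% in size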
# DYRK1A inh-1 = inhibitors of human DYRK1A kinase; shares compounds with NTMT1 inhibitor; Potency, µM (series often up to 76.9 µM), inactives show at the highest dose activity change, negative = inhibition, most hits filed as inhibitors; 100 tested, 80% active; recombinant DYRK1A, Kinase-Glo ATP depletion luminescence; AID 2705
# CLK4 inh-1 = inhibits human CLK4 kinase in Kinase-Glo confirmation. recombinant Clk4, Kinase-Glo ATP luminescence, 4.5 h. 90 tested, 90% active. AID 493204. Potency, µM (doses to about 76.9 µM), without a hit: at the top dose activity, negative = inhibition, most hits filed as inhibitors. shares compounds with NTMT1 inhibitor
# Target sequence (Q9HAZ1 whole entry, looked up): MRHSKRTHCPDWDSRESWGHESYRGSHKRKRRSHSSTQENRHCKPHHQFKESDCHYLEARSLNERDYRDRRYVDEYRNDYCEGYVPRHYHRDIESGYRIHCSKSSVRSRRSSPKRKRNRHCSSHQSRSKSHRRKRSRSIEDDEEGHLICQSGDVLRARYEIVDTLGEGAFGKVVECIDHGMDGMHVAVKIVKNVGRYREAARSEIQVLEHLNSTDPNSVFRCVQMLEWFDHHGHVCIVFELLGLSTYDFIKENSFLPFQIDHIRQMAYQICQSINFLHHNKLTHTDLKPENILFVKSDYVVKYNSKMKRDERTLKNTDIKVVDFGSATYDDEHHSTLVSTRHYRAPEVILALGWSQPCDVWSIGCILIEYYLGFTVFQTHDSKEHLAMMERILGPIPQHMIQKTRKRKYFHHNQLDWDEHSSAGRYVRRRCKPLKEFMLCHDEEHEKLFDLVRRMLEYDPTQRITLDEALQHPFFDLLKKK
# CLK4 inh-2 = blocks human CLK4 kinase in radiometric assay; shares compounds with NTMT1 inhibitor; Reaction Biology kinase assay, 10 uM ATP; 65 tested, 100% active; AID 504421; Potency, µM, usual class: inhibitors; calls by dose curve
# DYRK1A inh-2 = blocks human DYRK1A kinase in radiometric assay | shares compounds with NTMT1 inhibitor | Reaction Biology kinase assay, 10 uM ATP | Potency, µM, most hits filed as inhibitors | 65 tested, 90% active | AID 504424;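 active = compounds that showed inhibition of Dyrk1a and received a fitted potency; inactive = compounds that showed no inhibition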
# CLK2 RBC = blocks human CLK2 kinase in radiometric assay. shares compounds with NTMT1 inhibitor. Reaction Biology kinase assay, 10 uM ATP. Potency, µM, usual class: inhibitors. 65 tested, 90% active. AID 504427;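 active = compound that inhibits Clk2 kinase in the dose series, with an IC50 potency reported; inactive = no inhibition seen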
# CLK3 RBC = CLK3 kinase inhibition; shares compounds with NTMT1 inhibitor; recombinant CLK3 kinase assay, 10 uM ATP; Potency, µM, most hits filed as inhibitors; 65 tested, 40% active; AID 504428;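 active = compounds that inhibited Clk3 enough in the ten-dose series to give a half-maximal potency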
# DYRK1B RBC = inhibitors of human Dyrk1b kinase; Recombinant Dyrk1b kinase assay, 10 uM ATP; shares compounds with NTMT1 inhibitor; Potency, µM, most hits filed as inhibitors; 65 tested, 80% active; AID 504429;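 active = compounds whose dose response shows an inhibitor phenotype against the kinase Dyrk1b; inactive = compounds showing no inhibitor phenotype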
# CLK1 inh = inhibitors of human CLK1 kinase; 65 tested, 90% active; AID 504430; Potency, µM, usual class: inhibitors; shares compounds with NTMT1 inhibitor; recombinant Clk1 kinase assay, 10 uM ATP;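 active = compounds that block the splicing kinase Clk1 enough to give a fitted half-inhibition concentration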
# * marks the source's active call; other numbers are inactive results; i = inactive; ? = inconclusive; / = no result shown; [ ] = another dose, or the depositor's remark. Unless noted, calls come from the whole dose curve; as a rule, active = well fitted inhibition curve with a large enough effect; inconclusive = small, poorly fitted or top-dose-only effect; inactive = flat fitted curve, though single readings scatter.
SMILES,NTMT1 inhibitor,DYRK1A inh-1,CLK4 inh-2,DYRK1A inh-2,CLK2 RBC,CLK3 RBC,DYRK1B RBC,CLK1 inh,others
c1csc(CNc2ncnc3ccc(-c4ccc5c(c4)OCCO5)cc23)c1,?,0.37µM*,/,/,/,/,/,/,
O=C(CN1C(=O)N/C(=C\c2cn(-c3cccc(C(=O)O)c3)cn2)C1=O)Nc1ccccc1Cl,-1%,/,/,/,/,/,/,/,
FC(F)(F)c1cccc(-c2nc(NCc3ccc(-c4cccnc4)cc3)c3ccccc3n2)c1,-1%,/,/,/,/,/,/,/,
c1csc(CNc2ncnc3ccc(-c4ccc5c(c4)OCO5)cc23)n1,12%,/,0.05*,0.07µM*,0.41µM*,3.5µM*,0.45µM*,0.18µM*,CLK4 inh-1=0.046µM*
CN(Cc1nccs1)c1ncnc2ccc(-c3ccc4c(c3)OCO4)cc12,7.1µM*,0.065µM*,0.02*,0.051µM*,0.59µM*,4.7µM*,0.18µM*,0.028µM*,
c1csc(CCNc2ncnc3ccc(-c4ccc5c(c4)OCO5)cc23)c1,?,0.065µM*,/,/,/,/,/,/,
Cn1ccc2cc(-c3ccc4ncnc(NCc5ccc6c(c5)OCO6)c4c3)ccc21,10%,/,/,/,/,/,/,/,
CCn1cnc(CCN(C)c2ncnc3ccc(-c4ccc5c(c4)OCO5)cc23)c1,/,8.2µM*,/,/,/,/,/,/,
CC(=O)Nc1sc2c(c1-c1cccs1)CCNC2,-3%[57.5 µM],/,/,/,/,/,/,/,
Cc1nc(CNc2ncnc3ccc(-c4ccoc4C)cc23)cs1,-3%,7.3µM*,/,/,/,/,/,/,
C/C=C1/[C@H](O[C@@H]2O[C@H](CO)[C@@H](O)[C@H](O)[C@H]2O)OC=C(C(=O)OC)[C@H]1CC(=O)O[C@@H]1O[C@H](CO)[C@@H](O)[C@H](O)[C@H]1O,3%[12.6 µM],/,/,/,/,/,/,/,
Fc1c(-c2ccc3ncnc(NCc4cccs4)c3c2)ccc2c1OCO2,?,0.18µM*,0.13*,0.16µM*,4.4µM*,9.3µM*,2.3µM*,0.31µM*,
Cc1noc(C)c1-c1ccc2ncnc(NCc3ccccc3C(F)(F)F)c2c1,8%,/,/,/,/,/,/,/,
Cc1nc(CN(C)c2ncnc3cc(-c4ccc5c(c4)OCO5)ccc23)cs1,?,9.2µM*,15*,i,i,i,i,i,
C[C@H](N)C(=O)Nc1cccc(-c2nn3c(=O)cc(N4CCNCC4)nc3s2)c1,2%,/,/,/,/,/,/,/,
Cn1ccc2cc(-c3ccc4ncnc(NCc5cccs5)c4c3)ccc21,-6%[57.5 µM],?,/,/,/,/,/,/,
